Shown is part of a subset that was picked to be rich in hits.
TDP1 cell CPT = qHTS for Inhibitors of human tyrosyl-DNA phosphodiesterase 1 (TDP1): qHTS in cells in presence of CPT; chicken DT40 Tdp1-/-;hTDP1 cells + 20 nM CPT, ATP luminescence, 48 h; Potency, µM (highest dose often 46.2 µM), inactives show at the highest dose activity change, negative = growth inhibition, hits mostly inhibitors; actives 12% (n = 420,000); AID 686979, 2013; further: potency means the concentration at half of the fitted maximal effect; nearly all actives have a fitted effect of over 55% in size
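Chicken DT40 Tdp1-/- cells stably complemented with human TDP1 were seeded at 400 cells/well in medium containing 20 nM camptothecin, exposed to pin-transferred compounds, and grown at 37 °C for at least 48 hr. Viability was read as ATP luminescence.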
DT40 TDP1 no CPT = qHTS for Inhibitors of human tyrosyl-DNA phosphodiesterase 1 (TDP1): qHTS in cells in absence of CPT; actives 15% (n = 420,000); Potency, µM (highest dose often 46.2 µM), without a hit: at the highest dose activity change, negative = growth inhibition, actives largely listed as inhibitors; DT40 Tdp1-/- hTDP1 cells, no CPT, ATP luminescence, 48 h; AID 686978, 2013; further: potency means the concentration at half of the fitted maximal effect; nearly all actives have a fitted effect of over 55% in size
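Readout: luminescence from CellTiter-Glo after 30 min in the dark at RT. Cells: DT40 Tdp1-/- with stable hTDP1, 400/well. Exposure: compounds alone, ≥48 hr, 37 °C.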
HT1080NT lethal = qHTS for induction of synthetic lethality in tumor cells producing 2HG: qHTS for the HT-1080-NT fibrosarcoma cell line | Potency, µM (titrated, usually from 46.1 µM), without a hit: at the top dose activity, negative = less viability, actives largely listed as cytotoxic | HT-1080-NT fibrosarcoma viability, CellTiter-Glo ATP luminescence, 48 h | actives 1.6% (n = 360,000);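 further: NT is the 2HG producing partner of a matched IDH1 knockdown line; potency means the concentration at half of the fitted maximal effect; 0% = DMSO-treated cells and -100% = media-only wells without cells; nearly all actives have a fitted effect of over 55% in size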
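HT-1080-NT fibrosarcoma cells (2HG-overproducing), 750 cells/well in RPMI with 5% FBS, dosed after 2 h and incubated 48 h at 37C. CellTiter-Glo luminescence normalized to DMSO and no-cell wells; concentration-response curves fitted and classed.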
IL1B secr inh = qHTS for Inhibitors of Inflammasome Signaling: IL-1-beta AlphaLISA Primary Screen. THP-1 LPS/ATP IL-1B secretion, AlphaLISA, 16 h; stronger effect = lower value. activity change, % at 57.5 µM. actives 4.7% (n = 360,000); in the data active means activity change below about -50%; inconclusive means mostly about -30% to -49%
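Secreted IL-1B measured by AlphaLISA bead assay after 16 h compound exposure of THP-1 cells; compounds (final up to 57.5 uM) added 1 h before LPS (250 ng/mL) and ATP (1.25 mM) stimulation; lower signal means less secretion.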
ALOX12 inh = Primary qHTS assay for inhibitors of human arachidonate 12S-lipoxygenase (ALOX12): Round 2. Polyunsaturated fatty acid lipoxygenase ALOX12 (Homo sapiens), P18054. purified 12hLO, xylenol orange hydroperoxide absorbance. Potency, µM (top dose mostly 108 µM), inactives show at the highest dose activity change, negative = inhibition, most hits filed as inhibitors. actives 1.1% (n = 580,000); further: potency means the concentration at half of the fitted maximal effect
Target sequence (P18054 whole entry, looked up): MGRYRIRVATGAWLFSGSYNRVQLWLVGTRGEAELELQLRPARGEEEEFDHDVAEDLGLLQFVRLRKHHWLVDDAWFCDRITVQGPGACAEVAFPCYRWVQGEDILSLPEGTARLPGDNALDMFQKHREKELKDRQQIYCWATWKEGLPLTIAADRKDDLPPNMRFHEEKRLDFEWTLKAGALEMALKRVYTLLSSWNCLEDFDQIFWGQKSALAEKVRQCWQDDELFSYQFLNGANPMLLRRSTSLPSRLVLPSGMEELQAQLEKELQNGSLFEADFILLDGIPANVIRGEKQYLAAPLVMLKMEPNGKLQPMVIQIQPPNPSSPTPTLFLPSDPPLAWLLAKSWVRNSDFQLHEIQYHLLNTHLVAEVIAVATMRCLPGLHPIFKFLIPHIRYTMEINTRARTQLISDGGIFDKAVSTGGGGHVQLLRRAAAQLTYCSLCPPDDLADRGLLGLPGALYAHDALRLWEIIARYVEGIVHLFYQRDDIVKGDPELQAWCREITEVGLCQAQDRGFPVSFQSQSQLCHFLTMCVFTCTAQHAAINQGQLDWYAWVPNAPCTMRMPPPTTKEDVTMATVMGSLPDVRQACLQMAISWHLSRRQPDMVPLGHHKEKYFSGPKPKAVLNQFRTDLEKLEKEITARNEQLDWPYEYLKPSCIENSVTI
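Purified human 12hLO (150 nM final) in 25 mM Hepes, 0.01% Triton X-100, pH 7.0 was preincubated 15 min at room temperature with compound. Then 40 uM arachidonic acid was added, 30 min. Hydroperoxide was read by Fe-XO absorbance ratio 573/405 nm.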
HT1080 IDH1KD tx = qHTS for induction of synthetic lethality in tumor cells producing 2HG: qHTS for the HT-1080-IDH1KD cell line. HT-1080 IDH1 knockdown viability, ATP luminescence, 48 h. Potency, µM (top dose mostly 46.1 µM), without a hit: at the top dose activity, negative = toxicity, actives largely listed as cytotoxic. actives 2% (n = 360,000). AID 686971, 2013;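 further: potency means the concentration at half of the fitted maximal effect; 0% = DMSO wells and -100% = cell-free medium wells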
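Cytotoxicity counter-line: IDH1KD HT-1080, 48 h, CellTiter-Glo. Curves classed by r2, magnitude and activity.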
* marks the source's active call; other numbers are inactive results; i = inactive; ? = inconclusive; . = no result given; ! = a repeat was not active; [ ] = remark or other dose. Unless noted, the call rests on the fitted dose curve; in most records, active means well fitted curve in the direction sought with a large enough effect; inconclusive means small, poorly fitted or top-dose-only effect, or another doubt; inactive means no such curve, though single readings can be large; an effect the other way counts as inactive or inconclusive. Unless noted, on the % scale 0 is the no-effect control and ±100 the full control effect.

SMILES	TDP1 cell CPT	DT40 TDP1 no CPT	HT1080NT lethal	IL1B secr inh	ALOX12 inh	HT1080 IDH1KD tx
Cc1cccc(NC(=O)c2ccc([N+](=O)[O-])s2)c1C	15µM*	21µM*	-10%	-15	-18%	-17%
CCOC1=C2[C@@H](CN(S(=O)(=O)c3ccc(C)cc3)[C@H]2c2cccc3ccccc23)[C@H]2C(=O)N(C)C(=O)[C@H]2C1	6%	-1%	0%	-23	-24%	-1%
C/C(=N\NC(=O)c1sccc1C)c1ccncc1	2%	15%	15%	?	62%	2%
COc1ccc(C(=O)NCC(=O)OCc2ccc([N+](=O)[O-])cc2)cc1	-13%	2%	23%	0	-6%	7%
O=c1cc(CSc2ccccc2NS(=O)(=O)c2ccc(F)cc2)nc2ccc(Cl)cn12	.	.	.	.	-27%	.
COCCNc1ccc([N+](=O)[O-])cc1C(=O)Nc1cccc(C)n1	13µM*	?	0%	0	0%	-11%
COc1cc(C(=O)Nc2ccc3c(c2)nc(C)n3C)cc(OC)c1OC	4.1µM*	3.3µM*	6.5µM*	41	0%	9.2µM*
CCOc1cccc(-c2nn3c(-c4cc(C)[nH]n4)nnc3s2)c1	?	?	7%	-77*	0%	-8%
CCCCNc1c(-c2ccc(-c3cccc(Cl)c3)cc2)nc2ccccn12	?	?	?	-26	?	?
COc1ccc(CNC(=O)C2CCC(=O)N(C3CCCCCC3)C2)c(OC)c1 (stereo not drawn)	16µM*	8.2µM*	1%	12	-7%	7%
Fc1ccccc1-c1csc(=Nc2cccnc2)n1CCCn1ccnc1	26µM*	16µM*	-2%	?	-2%	-8%
Cc1ccc(C)c(N2CCN(S(=O)(=O)c3c(C)noc3/C=C/N(C)C)CC2)c1	?	18µM*	-7%	-16	2%	5%
C/C(=N\NC(=O)c1ccc(NS(=O)(=O)c2cccs2)cc1)c1ccc(Cl)cc1	?	23µM*	0%	-5	8%	0%
O=C(CN(Cc1ccccc1)C(=O)c1cc2c(s1)CCC2)NCc1cccs1	-24%	?	-1%	?	0%	-7%
O=C(Cn1nc2c(cc1=O)CCCC2)NC1CC1	.	.	.	.	37%	.
Cc1cnc(CC2CCN(C(=O)NCC(C)C)CC2)n1Cc1ccc(F)cc1	.	.	.	.	25%	.
COc1ccc(Cn2c(SCc3ccc(C(=O)NC4CCCC4)cc3)nc3cccnc32)cc1	?	18µM*	.	.	-12%	.
Cc1ccc(C2SCc3cc(C)c(C)cc3CS2)cc1	.	.	.	.	-11%	.
CCCn1c(NC(=O)COc2ccc(C)cc2)nc2ccccc21	.	.	.	.	6%	.
Cc1ccc(OCC(=O)N/N=C/c2ccc([N+](=O)[O-])o2)cc1	16µM*	13µM*	?	-25	2%	?
COc1ccccc1C(C)NCC(=O)c1c(C)[nH]c2ccccc12 (stereo not drawn)	11µM*	18µM*	.	.	.	.
CCCn1cc(S(=O)(=O)c2ccc(CC)cc2)c(=O)c2cc(F)c(N(CC)CC)cc21	8.2µM*	9.2µM*	.	.	-9%	.
CS(=O)(=O)c1ccc(CN2C[C@@H]3C[C@H]2C(=O)N(Cc2ccc(OC(F)(F)F)cc2)c2ccccc2O3)cc1	.	.	.	.	-5%	.
CCCCc1ccc(S(=O)(=O)NC2CCS(=O)(=O)C2)cc1 (stereo not drawn)	21µM*	21µM*	?	5	-28%	-15%
CCCCCc1ccc(C#Cc2ccc(OC)cc2)cc1	.	.	.	.	27%	.
SMILES	TDP1 cell CPT	DT40 TDP1 no CPT	HT1080NT lethal	IL1B secr inh	ALOX12 inh	HT1080 IDH1KD tx
CCOc1cccc(CNc2ccc(O)cc2)c1OCc1ccc(Cl)cc1Cl	15µM*	21µM*	?	?	i	21µM*
CN1C(=O)C2(Nc3ccccc3-c3nc4ccccc4n32)c2ccccc21 (stereo not drawn)	-20%	-28%	-5%	0	-9%	-5%
Cn1c(=O)[nH]c(=O)c2c1nc(N1CCN(CCO)CC1)n2Cc1cccc(Br)c1	.	.	.	.	23%	.
Cc1cc(C)c(NC(=O)CN2CCN(C(=O)C3CC3)CC2)c(C)c1	.	.	.	.	-1%	.
Cc1ccccc1Cn1c(NCCc2ccccc2)nc2c1c(=O)n(C)c(=O)n2C	.	.	.	.	13%	.
O=C(Cc1ccc(Cl)c(Cl)c1)Nc1ccccc1N1CCCC1	15µM*	?	-28%	14	415%	-24%
O=C(Nc1cccnc1)c1ccc(C(=O)Nc2cccnc2)cc1	-11%	?	?	0	-1%	?
COCC(=O)N1CCCC(C(=O)N(C)CCn2ccnc2C)C1 (stereo not drawn)	.	.	.	.	34%	.
COc1ccccc1N1CCN(C(=S)NC(=O)c2ccc([N+](=O)[O-])cc2)CC1	21µM*	21µM*	-13%	-4	-10%	-26%
Cc1nc(NC(=O)CSc2nnc(-c3ccccc3F)n2C)sc1C	.	.	.	.	-1%	.
CCc1ccc(C(=O)c2c(N)c(-c3nc4ccccc4[nH]3)c3ccccn23)cc1	.	.	.	.	35%	.
COC(=O)[C@@H]1CCCN1C(=O)CCc1nnc(CCc2c[nH]c3ccccc23)o1	?	?	-15%	-105*	0%	-4%
Cc1ccccc1Nc1nc(-c2cccnc2)nc2ccccc12	?	21µM*	7%	-14	5%	4%
Cc1cccc(CN2CCN(CC(=O)NCCCN3CCN(c4ccc(F)cc4)CC3)C2=O)c1	11µM*	?	-20%	-56*	-9%	?
CCN(C(=O)COC(=O)CCC(=O)c1ccc(Cl)cc1)c1c(N)n(Cc2ccccc2)c(=O)[nH]c1=O	18µM*	23µM*	3%	-7	154%	-4%
Cc1ccc(-c2nc3cnccn3c2Nc2ccccc2)o1	21µM*	21µM*	22%	36	?	7%
